From PubChem BioAssay
APP 5UTR inh = APP translation inhibition; SH-SY5Y APP 5'UTR-luciferase reporter, luminescence; inhibition, % at 2 µM; 0.82% of 190,000 active; AID 1285;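 active means inhibition above a set limit, derived from the sample mean plus 3 SD, cut at about 45% in these data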
aSyn UTR inh = MLPCN primary screen, SNCA 5' untranslated region; alpha-synuclein 5'UTR reporter, inhibitor activity; inhibition, % (tested at 7.5 µM); 0.82% of 300,000 active; AID 1813; in the data active means inhibition above about 60%;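 further: H4 neuroglioblastoma cells stably carrying SNCA 5'UTR luciferase fusion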
KLF5 inhibitor = suppresses KLF5 promoter-driven expression; DLD-1 KLF5 promoter-luciferase reporter, luminescence; inhibition, % at 5 µM; 0.23% of 290,000 active; AID 1700;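 active means inhibition above a per-plate limit of that plate's mean compound inhibition plus 3 SD, cut at about 60% in these data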;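 further: higher means less KLF5 promoter-driven luciferase light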
BaF3 tox = reduces parental Ba/F3 cell viability, JAK2V617F counter-screen; CellTiter-Glo ATP luminescence; inhibition, % at 5.6 µM; 1.1% of 220,000 active; AID 1486;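 active means inhibition above a per-campaign cutoff, the mean inhibition of all tested compounds plus 3 SD, cut at about 27% in these data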
IEC-6 cytotox = kills IEC-6 intestinal cells in KLF5 counter-screen. IEC-6 cytotoxicity, luminescence viability. inhibition, % at 5 µM. 0.78% of 290,000 active; in the data active means inhibition above about 22%
Ba/F3 V617F tox = loss of viability in JAK2V617F-driven Ba/F3 cells; Ba/F3 EpoR-JAK2V617F viability, ATP luminescence; inhibition, % at 5.6 µM; 1.1% of 220,000 active;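 active means inhibition above the campaign mean plus 3 SD over all tested compounds, cut at about 24% in these data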;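 further: cytokine-independent growth of Ba/F3 cells driven by EpoR plus mutant JAK2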
Each line names hits and unclear results; the compound was inactive in the other large screens. Most compounds without a hit are left out; they make up all but 2.2% or so of the library.

CC[N+]1=CN(c2ccccc2)C(C)=CC1(C)C	BaF3 tox 52.2, Ba/F3 V617F tox 39.7
CC(C)(O)C#Cc1ccc([C@@H]2C[C@H]3CN(c4ccccc4)C(=O)[C@]34CCCN24)s1	APP 5UTR inh 81.6
OC(CNCCc1ccc(Cl)cc1)COCc1ccco1 (stereo not given)	BaF3 tox 93.6
CCN(CC)S(=O)(=O)c1ccc(N2CCOCC2)c(NC(=O)c2cc(-c3ccccn3)nc3ccccc23)c1	aSyn UTR inh 88.4
COc1cc2nc(N3CCN(c4cc(C)ccc4C)CC3)nc(N)c2cc1OC	aSyn UTR inh 95 (no result: APP 5UTR inh, BaF3 tox, Ba/F3 V617F tox)
O=c1c2ccccc2nc(N/N=C/c2c(O)ccc3ccccc23)n1O	APP 5UTR inh 57, aSyn UTR inh 82, BaF3 tox 74, Ba/F3 V617F tox 93
COc1ccc(-c2cc(=O)c3c(OC)c(OC)c(OC)c(OC)c3o2)cc1OC	none
CC(C(=O)Nc1cccc(S(=O)(=O)N2CCOCC2)c1)N1CCN(C/C=C/c2ccccc2)CC1 (stereo not given)	BaF3 tox 30.3, Ba/F3 V617F tox 27.7
CN=c1scc(-c2ccco2)n1/N=C/c1ccc(O)c(O)c1	BaF3 tox 53.6, Ba/F3 V617F tox 99.6
Cc1ccc(C)c(S(=O)(=O)N2CCCCC2CCNC(=O)C(=O)NC2CC2)c1 (stereo not given)	none (no result: APP 5UTR inh, KLF5 inhibitor, BaF3 tox, IEC-6 cytotox, Ba/F3 V617F tox)
O=C(O)c1ccccc1N/N=C/c1c(Sc2nnnn2-c2ccccc2)nc2ccccn2c1=O	none (no result: APP 5UTR inh)
CC[N+]1(CC)CC2=Cc3c(ccc4ccccc34)C(C)C2C1 (stereo not given)	BaF3 tox 54.0, Ba/F3 V617F tox 62.8 (no result: APP 5UTR inh)
O=C(c1ccco1)N1CCN(S(=O)(=O)c2cccc([N+](=O)[O-])c2)CC1	none
Cc1ccc([C@@H]2[C@@H]3C(=O)N(C)C(=O)[C@@H]3[C@@H]3C(=O)Nc4ccccc4C(=O)N23)cc1	none (no result: APP 5UTR inh, BaF3 tox, Ba/F3 V617F tox)
Cc1ccc[n+](CC(=O)/C=C2\N(C)c3ccccc3C2(C)C)c1	BaF3 tox 54, Ba/F3 V617F tox 51
CC(=C\c1ccccc1)/C=C1/SC(=S)N(CCCC(=O)O)C1=O	aSyn UTR inh 66.6 (no result: APP 5UTR inh, BaF3 tox, Ba/F3 V617F tox)
O=C(COc1ccccc1)N=C1SC2CS(=O)(=O)CC2N1c1ccccc1F (stereo not given)	none (no result: APP 5UTR inh, BaF3 tox, Ba/F3 V617F tox)
CN(C)c1ccc(/C=N/N2CCN(c3ccccn3)CC2)cc1	BaF3 tox 57, Ba/F3 V617F tox 35 (no result: APP 5UTR inh)
CC(C)(C)OC(=O)N[C@@H](Cc1ccccc1)c1nnc(S(=O)(=O)Cc2ccccc2)o1	APP 5UTR inh 64.0, Ba/F3 V617F tox 58.0 (no result: aSyn UTR inh)
CCOC(=O)CNC(=O)CSc1nnc(NC(=O)c2ccc(C)cc2)s1	aSyn UTR inh 74
COc1ccc(CCNC(=O)C(=O)NCC2OCCN2C(=O)c2ccc(Cl)cc2)cc1 (stereo not given)	none (no result: APP 5UTR inh, BaF3 tox, Ba/F3 V617F tox)
Cc1nn(C)c(C)c1/C=C(/C(=O)C(C)(C)C)n1cncn1	aSyn UTR inh 88.9 (no result: APP 5UTR inh)
CC(C)CCNC(=O)CN1N=C(c2ccc(Cl)cc2)CCC1=O	none (no result: APP 5UTR inh, BaF3 tox, Ba/F3 V617F tox)
Cc1ccc(S(=O)(=O)N(CC(=O)Nc2cccnc2)c2ccccc2C)cc1	none (no result: APP 5UTR inh, BaF3 tox, Ba/F3 V617F tox)
COc1ccc(C2C(C(=O)Nc3cccc(C)n3)CCC(=O)N2c2ccc(OC)cc2)cc1 (stereo not given)	aSyn UTR inh 73
O=C(c1ccccc1)c1coc2c1C(=O)c1ccccc1C2=O	none
Cc1c(Cl)sn(-c2ccc(Cl)cc2)c1=O	APP 5UTR inh 91.9 (no result: aSyn UTR inh)
O=C(NCc1ccccc1Cl)C1CCC(CNc2nc(=S)[nH]c3ccccc23)CC1 (stereo not given)	none
CC1=CC(C)(C)Nc2ccccc21	aSyn UTR inh 91.8
Cc1ccc(-n2c(C)cc(/C=c3/sc4nc5ccccc5n4c3=O)c2C)cc1	aSyn UTR inh 66.7
COC(OC)c1ccc(C#N)c(=O)[nH]1	APP 5UTR inh 46
CN(C(=O)c1cnccn1)c1c(N)n(Cc2ccccc2)c(=O)[nH]c1=O	none (no result: APP 5UTR inh, KLF5 inhibitor, BaF3 tox, IEC-6 cytotox, Ba/F3 V617F tox)
C/C(=N\NC(=O)COc1ccccc1-c1ccccc1)c1cccnc1	none
O=C(Nc1ccc(F)cc1)Nc1cc(OCC(F)(F)F)cc(OCC(F)(F)F)c1	aSyn UTR inh 86
CN1/C(=C\C(=O)C[n+]2ccc(C(=O)c3ccccc3)cc2)C(C)(C)c2ccccc21	none
COc1ccc(C)cc1NC(=O)CCNS(=O)(=O)c1ccc2c(c1)CCC(=O)N2	none (no result: APP 5UTR inh, BaF3 tox, Ba/F3 V617F tox)
O=c1c2ccccc2nc(/C=C/c2ccc([N+](=O)[O-])o2)n1CCCO	BaF3 tox 101.6, Ba/F3 V617F tox 101.2
Cc1ccc(C(=O)N2CCOCC2)c(F)c1F	BaF3 tox 90.1
CN1/C(=C\C(=O)C[n+]2cccc(C(N)=O)c2)C(C)(C)c2ccccc21	none
